A selection: hits, their analogues and other compounds. The true share with any hit is near 4.2%.
TCR act = Activators of T cell receptors: qHTS campaign | Potency, µM (series often up to 9.22 µM), usual class: activators | AID 504894, 2011 | primary human leukocytes, anti-CD3, IL-2 HTRF, 48 h | 330,000 tested, under 10 active
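Primary human leukocytes receive a-CD3 beads and test compound and are incubated 48 hr. Secreted IL-2 is then assayed by HTRF, measuring 665nm acceptor emission after 320nm excitation of the europium donor.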
ClpP mod = qHTS Assay for Activators of ClpP; ATP-dependent Clp protease proteolytic subunit (Bacillus subtilis (strain 168)), P80244; purified B. subtilis ClpP, FRET peptide cleavage, 20 min; Potency, µM (doses to about 57.5 µM); 340,000 tested, 1.9% active; AID 651965, 2013; active = well fitted falling curve with a large enough effect; inconclusive = small, poorly fitted or top-dose-only effect; inactive = no such curve, though single readings can be large or run the other way; also: the source files actives as falling curves though it sought activators and does not explain the sign; nearly all actives have a fitted effect of over 65% in size
Target sequence (P80244 whole entry, looked up): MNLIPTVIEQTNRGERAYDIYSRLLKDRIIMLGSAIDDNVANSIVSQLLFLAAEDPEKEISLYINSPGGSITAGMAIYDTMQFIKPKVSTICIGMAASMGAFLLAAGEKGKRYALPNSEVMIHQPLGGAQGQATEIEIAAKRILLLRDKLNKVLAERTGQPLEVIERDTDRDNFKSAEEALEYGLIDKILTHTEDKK
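FRET quenching reversal measured ClpP activation: 10 microg/mL B. subtilis ClpP at pH 8 with the FRET-FV decapeptide, read at 430 nm after 320 nm excitation. The 20-min minus 0-min signal was scaled between DMSO/no-enzyme wells and ADEP (5.8 microM final).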
uPA surface inh = qHTS for Inhibitors of Cell Surface uPA Generation | cell surface uPA generation assay, qHTS | Potency, µM (doses to about 38.3 µM), hits mostly inhibitors | 330,000 tested, 0.31% active | AID 540303, 2011; active = well fitted inhibition curve with a large enough effect; inconclusive = small, poorly fitted or top-dose-only effect; inactive = no such curve, though single readings can be large or run the other way; tested in mouse RAW 264.7 cells; also: nearly all actives have a fitted effect of over 55% in size
Sfp inh = qHTS Assay for Inhibitors of Bacillus subtilis Sfp phosphopantetheinyl transferase (PPTase). Biochemical Sfp PPTase activity, qHTS. AID 1490, 2009. 4'-phosphopantetheinyl transferase ffp (Bacillus subtilis), Q9F4F7. Potency, µM, most hits filed as inhibitors. 310,000 tested, 3.5% active;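 also: the enzyme is Sfp with the accession as filed and its product quenches rhodamine fluorescence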
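Fluorescence-quenching assay: 15 nM Sfp-PPTase preincubated 15 min at room temperature with compound, then 5 uM rhodamine-CoA and 12.5 uM BHQ-2-labelled YbbR peptide added. Fluorescence (ex 525/em 598 nm) read at start and after 30 min; difference gives rate.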
Of the large screens only hits and unclear results are named; the others gave an inactive call. Unless noted, calls follow the shape of the dose curve; as a rule, active = well fitted curve in the direction sought with a large enough effect; inconclusive = small, poorly fitted or top-dose-only effect, or another doubt; inactive = no such curve, though single readings can be large; an effect the other way counts as inactive or inconclusive.

Cc1ccc(S(=O)(=O)NN/C(=N/S(=O)(=O)c2ccccc2)c2ccccc2)cc1	none
O=C(CSc1n[nH]c(-c2ccco2)n1)Nc1sc2c(c1C(=O)Nc1ccccc1)CCCC2	Sfp inh 35µM
O=C(CSc1nnc2c(n1)[nH]c1ccccc12)Nc1cccc(S(=O)(=O)N2CCOCC2)c1	Sfp inh 79µM
COc1ccc(NC(=O)CN2CCN(C(=O)c3ccco3)CC2)c(OC)c1	none
CCOc1ncccc1C(=O)Nc1cc(S(=O)(=O)N2CCCCC2)ccc1Cl	ClpP mod 31.6µM (no result: Sfp inh)
CC(C)(SC(=S)N1CCCCCC1)C(=O)O	Sfp inh 79µM (no result: ClpP mod)
O=C(CSc1nc(-c2ccccc2)ns1)N1CCOCC1	Sfp inh 39.8µM
CC(=O)Nc1ccc(NC(=O)C2(c3cccs3)CCOCC2)cc1	none (no result: TCR act, uPA surface inh, Sfp inh)
Cc1cccc2sc(N(CCCN(C)C)C(=O)c3nc4ccccc4s3)nc12	ClpP mod inconclusive, Sfp inh 79µM
CCCn1cnc2c(c1=O)c1nc3ccccc3nc1n2Cc1ccccc1OC	none (no result: TCR act, ClpP mod, uPA surface inh)
COc1cccc(CC2(CO)CCCN(Cc3cc(F)ccc3-n3cccn3)C2)c1 (configuration not stated)	none (no result: ClpP mod)
COC(=O)Nc1sc2c(c1C(=O)NCc1ccco1)CCC2	Sfp inh inconclusive (no result: uPA surface inh)
CC(=O)Nc1sc(/C(C#N)=C/c2ccc(Cl)c(Cl)c2)nc1-c1ccc(C)cc1	Sfp inh 15.8µM
CCCNC(=O)c1ccc2nc(-c3ccccc3)c(-c3ccccc3)nc2c1	ClpP mod 28.2µM
CC(Oc1ccccc1)c1ccnc2nc(/N=C/N(C)C)nn12 (configuration not stated)	ClpP mod 28µM (no result: uPA surface inh)
Cc1c(Cl)cccc1NC(=S)N1CCN(C(=O)C2CCCO2)CC1 (configuration not stated)	ClpP mod 28µM
CCOc1ccc(N=C(C)C2=C(O)c3ccccc3C2=O)cc1	Sfp inh inconclusive (no result: ClpP mod)
COCC(C)n1c(C)cc(C(=O)CSc2nc(C)c(C)c(C)n2)c1C (configuration not stated)	Sfp inh inconclusive
Nc1nnc(-c2ccncc2)s1	ClpP mod inconclusive (no result: uPA surface inh)
Cc1ccc2cc(C(c3nnnn3Cc3ccccc3)N3CCc4ccccc43)c(=O)[nH]c2c1C (configuration not stated)	Sfp inh 50µM
O=C(CSc1ncnc2sc3c(c12)CCCC3)NC1CCS(=O)(=O)C1 (configuration not stated)	none (no result: Sfp inh)
CCOC(=O)C1CSc2[nH]c(=O)sc2C1c1ccccc1 (configuration not stated)	Sfp inh 40µM
Cc1ccc(O)c(N=Nc2nccs2)c1	uPA surface inh 2.2µM (no result: Sfp inh)
CC1=C(C(=O)Nc2ccccc2)C(c2ccncc2)C(C#N)=C(SCC(=O)NC(C)C)N1 (configuration not stated)	Sfp inh inconclusive
COc1ccc(-c2cccc(NS(=O)(=O)c3cc([N+](=O)[O-])c(C)c([N+](=O)[O-])c3)c2)nn1	none (no result: Sfp inh)
CO[C@@H]1COC(=O)CCC[C@@H](C)[C@H](OC)COC(=O)[C@H](Cc2ccccc2)NC(=O)C/C=C\[C@H]1C	none (no result: TCR act, ClpP mod, uPA surface inh)
CCC(=O)N(CCC(c1ccccc1)c1ccco1)Cc1cccs1 (configuration not stated)	Sfp inh 50µM
Cc1ccc(CNC(=O)c2ccc(Cn3c(=O)c4ccccc4n(CC(=O)Nc4ccc(C)cc4C)c3=O)cc2)cc1	none (no result: TCR act, uPA surface inh, Sfp inh)
O=C(CCN1Cc2ccccc2C1)c1ccc2c(c1)OCCO2	Sfp inh inconclusive
CN(NC(N)=O)c1ncc(C(F)(F)F)cc1Cl	none
O=C(Nc1ccc(F)cc1)N(Cc1ccco1)Cc1cc2cc3c(cc2[nH]c1=O)OCO3	ClpP mod 32µM
C#CCOCCOCCOCCNc1nc(N2CCN(C(=O)[C@H]([C@@H](C)CC)n3cc([C@@H](N)CO)nn3)CC2)nc(N2CCN(C(=O)[C@H](Cc3cc4ccccc4[nH]3)n3cc([C@@H](N)C(C)CC)nn3)CC2)n1 (some centres not stated)	Sfp inh 50µM (no result: TCR act, ClpP mod, uPA surface inh)
Cc1cnc(SCCc2ccncc2)nc1C	Sfp inh 11µM (no result: TCR act, ClpP mod, uPA surface inh)
Cc1ccccc1OCC(=O)N(Cc1ccc(N(C)C)cc1)CC1CCCO1 (configuration not stated)	none (no result: TCR act, uPA surface inh, Sfp inh)
NS(=O)(=O)c1ccc(CNC(=O)/C=C/c2ccco2)cc1	Sfp inh 20µM
COc1ccccc1N(C)C	none (no result: TCR act, uPA surface inh, Sfp inh)
Cc1c(C#N)c(NC(=O)COC(=O)c2cc(Cl)c3c(c2)OCCCO3)n(Cc2ccco2)c1C	none (no result: TCR act, uPA surface inh, Sfp inh)
O=C(CCSc1ccccn1)c1ccccc1	Sfp inh 79µM (no result: ClpP mod)
CCC1CCC2(CC1)NC(=O)N(CC(=O)Nc1ccc(OC)c(Cl)c1)C2=O (configuration not stated)	none (no result: Sfp inh)

Compound activity (PubChem BioAssay)
